Glioma ERSR ind: qHTS for Inducers of the Endoplasmic Reticulum Stress Response (ERSR) in Human Glioma: qHTS; 420,000 tested, 0.02% active; U87-MG GRP78 promoter luciferase reporter, 16 h; Potency, µM, most hits filed as activators; active = well fitted activation curve with a large enough effect; note: series mostly up to about 76 µM; nearly all actives have a fitted effect of over 35% in size
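Stably transfected U87-MG glioma cells carrying a GRP78-based luciferase sensor; 16 h compound incubation. Luminescence end-point read 10 min after Bright-Glo addition at room temperature.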
TRHR ag: qHTS for Small Molecule Agonists and Allosteric Enhancers of Human TRH Receptor: Primary Screen for Agonists | Thyrotropin-releasing hormone receptor (Homo sapiens), P34981 | TRHR cells, calcium flux fluo-8, FDSS agonist mode | 360,000 tested, 0.18% active | activation, % at 2 µM | AID 493084, 2011
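In this calcium-flux screen, cells bearing human TRHR are dye-loaded with fluo-8, baselined for 10 cycles, then exposed to library compounds; positive kinetic calcium responses during the agonist phase mark hits, with TRH as control.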
D1 potentiator: Potentiators of Human D1 Dopamine Receptor: qHTS; AID 504651, 2011; D(1A) dopamine receptor (Homo sapiens), P21728; HEK293 TREx D1 cells, calcium flux, dopamine EC20 potentiation; potentiation, % at 10 µM; 360,000 tested, 0.036% active; in the data active = potentiation above about 30%
Target sequence (P21728 whole entry, looked up): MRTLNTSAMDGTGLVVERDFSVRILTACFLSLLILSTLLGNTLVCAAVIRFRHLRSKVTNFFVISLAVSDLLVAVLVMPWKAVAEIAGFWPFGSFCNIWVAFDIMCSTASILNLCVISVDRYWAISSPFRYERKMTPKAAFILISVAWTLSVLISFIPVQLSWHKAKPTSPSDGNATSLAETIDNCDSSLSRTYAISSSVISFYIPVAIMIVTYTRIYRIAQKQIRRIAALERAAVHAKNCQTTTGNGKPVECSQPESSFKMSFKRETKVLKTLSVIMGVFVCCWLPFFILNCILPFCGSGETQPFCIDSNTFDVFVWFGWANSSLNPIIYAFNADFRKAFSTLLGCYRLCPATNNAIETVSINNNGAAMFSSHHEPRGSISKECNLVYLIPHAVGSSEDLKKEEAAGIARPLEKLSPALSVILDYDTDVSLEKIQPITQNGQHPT
TRHR PAM: qHTS for Small Molecule Agonists and Allosteric Enhancers of Human TRH Receptor: Primary Screen for Enhancers | 360,000 tested, 0.66% active | enhancement, % at 2 µM | TRHR cells, fluo-8 calcium fluorescence, EC20 TRH enhancement; in the data active = enhancement above about 30%
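Enhancer read-out: after compound pinning and an initial kinetic agonist-mode read, an EC20 of TRH (10 nM final) was injected and fluo-8 calcium signal (Ex 480/Em 530) followed at 1 s/cycle for 100 cycles in TRHR-expressing cells.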
D1 antagonist: Antagonist of Human D 1 Dopamine Receptor: qHTS; D(1A) dopamine receptor (Homo sapiens), P21728; HEK293 TREx D1 cells, calcium flux, dopamine EC80; stronger effect = lower value; activity change, negative = inhibition, % at 10 µM; 360,000 tested, 3.2% active; in the data active = activity change below about -30%
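Inducible Hek293 Trex D1 cells (tetracycline, overnight, 30 C). Calcium dye 30–90 min RT. Antagonist mode: EC80 dopamine added after 180 s compound read.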
D1 agonist: Allosteric Agonists of the Human D1 Dopamine Receptor: qHTS; 360,000 tested, 1% active; AID 504660, 2011; D(1A) dopamine receptor (Homo sapiens), P21728; activation, % at 2 µM; HEK293 T-REx D1 cells, calcium flux, agonist mode
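Inducible HEK293 T-REx D1 cells, force-coupled to calcium signalling, were plated at 4000 cells/well with tetracycline and held overnight at 30 C. After no-wash calcium dye loading, compound-evoked calcium rise over 180 s flagged agonists.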
Each line names hits and unclear results; the compound was inactive in the other large screens; ! = not active in a repeat. The list is not random: actives were taken first. Their share in the collection is about 4%. Cut-off read from the data, not from the text of the source, unless noted: active = activation above about 30%; inactive = the rest.

Cc1ccc(C(=O)Nc2cccc(N3C(=O)C4CCC(C)CC4C3=O)c2)cc1 (configuration not stated)	TRHR PAM 33.4
O=C(c1ccc(F)cc1)C1CCN(CCn2c(=S)[nH]c3ccccc3c2=O)CC1	D1 antagonist -79
CCOc1ccc(NC(=O)CN(C)C(=O)c2ccc(C3SCCS3)cc2)cc1OCC	D1 antagonist -45
FC(F)C(F)(F)c1cc(-c2ccccc2)n[nH]1	D1 agonist 42.8
CN1C(=O)Cc2cc(S(=O)(=O)NCCc3ccc(Cl)cc3)ccc21	TRHR PAM 40!
Cc1ccc(S(=O)(=O)NC(C(=O)Oc2ccc3c(C(F)(F)F)cc(=O)oc3c2)c2ccccc2)cc1 (configuration not stated)	D1 agonist 57
O=c1c2cc3c(cc2nc2sc(Nc4ccc(F)c(Cl)c4)nn12)OCO3	D1 agonist 54.8
N#Cc1ccc(OCC(=O)N2CCN(C(=O)c3ccco3)CC2)cc1	D1 antagonist -35
Oc1ccc(C[C@@H]2CNCCN2CCc2cc(C(F)(F)F)cc(C(F)(F)F)c2)cc1	D1 agonist 40
Cc1ccc(C(=O)N2CCN(c3ccccc3)CC2)cc1S(=O)(=O)N1CCOCC1	none
COCCCn1c(=O)/c(=C\c2ccccc2OC(F)F)s/c1=C(/C#N)C(N)=O	none
CN(CC(=O)Nc1ccc(F)c(Cl)c1)S(=O)(=O)c1cccc2nsnc12	D1 antagonist -34
CC(Oc1ccc(F)cc1)C(=O)Nc1cc(-c2ccc(F)c(F)c2)no1 (configuration not stated)	D1 antagonist -41, D1 agonist 111 (no result: Glioma ERSR ind)
CN1C(=O)c2cccc3c(S(=O)(=O)Nc4ccccn4)ccc1c23	none
CCN(C(=O)CCc1nc(-c2ccc(OC)cc2)no1)c1cc(OC)ccc1OC	D1 antagonist -49.0
CN(CC(=O)N1CCCCC1)S(=O)(=O)c1ccc(Cl)cc1	none (no result: D1 antagonist)
CCc1c(C)nc(SCC(=O)Nc2nc(-c3ccc(OC)cc3)cs2)[nH]c1=O	D1 antagonist -33
CCOc1ccc(S(=O)(=O)N(CC(=O)NCCSc2ccc(C)cc2)c2ccccc2)cc1	none
Brc1ccc2[nH]c3c(NCc4ccccn4)ncnc3c2c1	none
CCCCCC1CC(=O)C=C(C)C1C(=O)OC (configuration not stated)	none
COc1cccc(CC(NC(C)=O)C(=O)NC2CCN(C(=O)C3CCCCC3)CC2)c1OC (configuration not stated)	none
O=C(COC(=O)c1ccc(Cl)cc1)NC1CCCCCC1	none (no result: D1 potentiator)
CC(C)N(C(=O)NC(=O)Nc1ccc(S(=O)(=O)N2CCCC2)cc1)S(C)(=O)=O	none
Cc1nc2ccccn2c1C(=O)N/N=C/c1cc(C)n(-c2ccc(Br)cc2)c1C	D1 antagonist -47.4
CC(=O)c1cccc(OCC(=O)c2cc(C)n(-c3cc(C)on3)c2C)c1	none
CCc1cccc(C)c1NC(=O)CCS(=O)(=O)c1cc(Br)cc2c1N(C(=O)C1CC1)CC2	none
COc1ccc(NC(=O)CCC(=O)OCc2ccc([N+](=O)[O-])cc2)cc1	D1 antagonist -31
CC(Sc1nnnn1-c1ccccc1)C(=O)Nc1ccc(N2CCN(C)CC2)cc1 (configuration not stated)	D1 antagonist -37
Cc1ccc(S(=O)(=O)NC(=O)c2ccc(-c3ccc(C)c4ccccc34)o2)cc1	none
Cc1ccc(CNC(=O)CSc2ccc(-c3sc(-c4ccccc4)nc3C)nn2)cc1	none
CCOc1ccccc1-n1c(SCC(=O)N(CC)CC)nnc1-c1ccccn1	none
CC(=O)Cn1cnc2c(cnn2-c2ccc(F)cc2)c1=O	none (no result: TRHR ag, D1 potentiator, TRHR PAM, D1 antagonist, D1 agonist)
O=C(CCCOc1ccc(Cl)cc1Cl)N/N=C/c1ccc(Cl)cc1	none
CC(C)N(C)CCOC(=O)/C=C/c1ccccc1	none
O=C(NCc1ccccc1)c1ccco1	none
COc1cccc(NC(=O)Nc2ccc3snnc3c2)c1	D1 agonist 37.2
COc1ccccc1CNC(=O)C(CCSC)NS(=O)(=O)c1ccc2c(c1)oc(=O)n2C (configuration not stated)	none
COc1ccccc1N=c1scc(-c2ccc(S(=O)(=O)N3CCCC3)cc2)n1C	D1 antagonist -34
CSc1nc(O)c(C(c2ccc(C)cc2)c2c(O)nc(SC)[nH]c2=O)c(=O)[nH]1	none
Cc1ccccc1CNC(=O)C1CCCN(c2nnc(C)c3c(C)n(-c4ccccc4)nc23)C1 (configuration not stated)	D1 potentiator 46
CCOC(=O)c1c(CSc2ccccc2)n(C)c2cc(Br)c(OC)c(O)c12	none
O=C(CCc1nc(-c2cccs2)no1)Nc1cccc([N+](=O)[O-])c1	D1 antagonist -33.9
CCOC(=O)c1ccc(NC(=O)c2nc[nH]c2C(=O)NC)cc1	none
CC(=O)Nc1ccc(NC(=O)C(C)OC(=O)c2ccc(N(C)C)cc2)cc1 (configuration not stated)	Glioma ERSR ind inconclusive (no result: D1 potentiator)
Cc1ccc(NC(=O)CS(=O)CC(=O)N2CCN(C3CCCC3)CC2)cc1 (configuration not stated)	none
COc1cc(OC)c(OC)cc1CN1CCN(Cc2ccc(C(F)(F)F)cc2)CC1	none
CCC(C)NC(=O)c1cc(Sc2cccc(Cl)c2)nc2ccccc12 (configuration not stated)	D1 antagonist -61
C/C(=N\NC(=O)C(=O)Nc1cccc(C(F)(F)F)c1)c1ccc(Cl)s1	D1 antagonist -39
COc1ccc(N2CC(O)(c3ccc(F)cc3)[N+]3=C2CCCC3)cc1 (configuration not stated)	none
COc1ccc(/C=C/C(=O)N2CCCc3ccccc32)cc1	D1 antagonist -32
Cc1cc(C2=NNC(=Nc3ccccc3)SC2)c(C)n1C	D1 antagonist -32
COC(=O)C1CCN(C(=O)COC(=O)Cc2c[nH]c3ccccc23)CC1	TRHR PAM 37
O=C(c1cnccn1)N1CCC2(CCCN(C(c3ccccc3)c3ccccc3)C2)CC1	Glioma ERSR ind 45µM (no result: TRHR ag, D1 potentiator, TRHR PAM, D1 antagonist, D1 agonist)
NS(=O)(=O)c1ccc(NC(=O)c2ccccc2Cl)cc1	none
CC(C)C(=O)N1CCc2cc(-c3csc(N)n3)ccc21	D1 antagonist -43
CC(C(=O)Nc1ccccc1)N1C(=O)c2ccccc2C1=O (configuration not stated)	TRHR PAM 32
O=C(COc1cc2oc(=O)c3c(c2cc1Cl)CCC3)NCc1ccncc1	TRHR PAM 35.7
COc1nonc1NC(=O)CSc1nc2ccccc2[nH]1	none
CC(C)NC(=O)c1ccc(CN2CCC(Cc3ccccc3)CC2)cc1	none
COCCNC(=O)C1CCCN(C(=O)c2cc(C(C)(C)C)nn2C)CC1 (configuration not stated)	none (no result: TRHR ag, D1 potentiator, TRHR PAM, D1 antagonist, D1 agonist)
